Measured values from PubChem BioAssay (NCI).
About 79,000 compounds went through this panel and 15% of them were active in at least one assay; those are over-represented in the sample as a whole. The source made the active and inactive calls. No stated cut-off is given here; in the data, active means growth inhibition above about 70%; inactive means the rest.

Assay: NCI Yeast Anticancer Drug Screen. Data for the sgs1 mgt1 strain (AID 161);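 further: 0% = growth of cultures given vehicle only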
Conditions: S. cerevisiae sgs1 mgt1 strain, at 50.0 µM, hits give high values
Method in brief: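 Mutant yeast exposed to compound; growth scored against vehicle-only wells.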

SMILES | growth inhibition
COc1ccc(CN2CCCN(Cc3ccc(OC)cc3OC)C2c2ccc(N(CCCl)CCCl)cc2)c(OC)c1 | 60.8% (inactive)
[Cl][Pt+2][Cl].[NH-]c1ccc([N+](=O)[O-])cc1[NH-] | 75.5% (active)
O=C(Oc1ccc(S(=O)(=O)F)cc1F)c1ccccc1Cl | 99.3% (active)
Oc1c(I)cc(I)cc1I | 7.7% (inactive)
CCCCCCCCCCCCCCCC[N+](C)(C)CCOS(C)(=O)=O | 90.3% (active)
CN(C)CC1(N)C(=O)NC(=O)NC1=O | 47.3% (inactive)
CC1=C(O)C(=O)C=C2C1=CC=C1[C@@]2(C)CC[C@@]2(C)[C@@H]3C[C@](C)(C(=O)O)CC[C@]3(C)CC[C@]12C | 93.6% (active)
CCC[CH2][Sn]([CH2]CCC)([N]=C=S)[N]=C=S | 98% (active)
O=C(C[n+]1ccccc1)C1CCc2ccccc2C1 (stereo not given) | -1.5% (inactive)
[Cl][Pt][Cl].c1ccc([AsH](CC[AsH](c2ccccc2)c2ccccc2)c2ccccc2)cc1 | 98.8% (active)
COc1cc(/C=C\[N+](=O)[O-])ccc1O | 99.5% (active)
Cc1sc(Cc2ccccc2)nc1-c1ccc(N=Cc2ccc(N(CCCl)CCCl)cc2)cc1 | 96% (active)
CC1(C)C2CCC([CH2][Hg][Cl])C1C2 (stereo not given) | 99.2% (active)
CC12C(=O)C=CCC1=CCC1C2CCC2(O)C(=O)OC3(C)C4CC5(C)C(COC16OC23C5C6=O)C(=O)O4 (stereo not given) | 54.4% (inactive)
O=C(CBr)OCC(Br)CBr (stereo not given) | 99.3% (active)
S=c1[nH]c2ccccc2s1.[Pb] | 95.5% (active)
O=[N+]([O-])c1ccc(C(Br)Br)cc1 | 99.7% (active)
CC(C)(C)[Si](OC(=O)N(CCCl)CCCl)(c1ccccc1)c1ccccc1 | 79.5% (active)
CCCCCCCC[N+]12CN3CN(CN(C3)C1)C2 | 7.75% (inactive)
CC(C=O)[Se]c1ccccc1 (stereo not given) | 86.2% (active)

SMILES | growth inhibition
CCOP(=O)(N=Nc1cccnc1)OCC | 5.05% (inactive)
COc1cc(/C=C/c2ccc(OC)c(O)c2)cc(OC)c1 | 98.9% (active)
ClC1CCCCC1[Se](Cl)(Cl)C1CCCCC1Cl (stereo not given) | 99.5% (active)
C/C(=N/NC(N)=S)c1ccc(Cl)cc1 | 94% (active)
O=C(Nc1ccccc1)c1cc([N+](=O)[O-])ccc1O.[Ni] | 77.5% (active)
CC1(C)N=C(N)N=C(N)N1c1ccc(OCCCCNC(=O)Nc2ccc(S(=O)(=O)F)cc2)c(Cl)c1 | 99.4% (active)
Nc1nc(N)c(-c2ccc(Cl)c(Cl)c2)c(COc2ccc(CNC(=O)Nc3cccc(S(=O)(=O)F)c3)cc2Cl)n1 | 74.8% (active)
CC(=O)[O-].CC(=O)[O-].O=C(N/N=C/c1cc(Cl)cc(Cl)c1[OH2+])c1ccncc1.[Co+2] | 58.2% (inactive)
CC(Br)C(=O)C(CCN(C)C)(c1ccccc1)c1ccc(Br)s1 (stereo not given) | 0.8% (inactive)
[N-]=[N+]=NC1(N=[N+]=[N-])C(=O)NN=C(c2ccccc2)C1=O (stereo not given) | 88% (active)
NC(=O)c1cc([N+](=O)[O-])c(Cl)c([N+](=O)[O-])c1Cl | 91.5% (active)
Nc1nc(N)c(-c2ccc(Cl)c(Cl)c2)c(CCc2ccc(CNC(=O)c3cccc(S(=O)(=O)F)c3)cc2)n1 | 45.9% (inactive)
CCOC(=O)C(Cl)Cl | -5.25% (inactive)
C1=C[N-]c2c3c(ccc2=C1)=CC=C[N-]3.C1=C[N-]c2c3c(ccc2=C1)=CC=C[N-]3.F[P-](F)(F)(F)(F)F.[Cu+2] | 99.5% (active)
CCCCCCCCCCC(=O)O.[Pb] | 38.5% (inactive)
CN(Cc1ccccc1)CC(O)c1cccc(I)c1 (stereo not given) | 51.6% (inactive)
CCOc1c(Br)cc(N=Cc2ccc(N(CCCl)CCCl)c(OC)c2)cc1Br | 76.2% (active)
COC(=O)C1ON(c2ccccc2)C2c3ccccc3-c3ccccc3C12 (stereo not given) | 61.3% (inactive)
COc1ccccc1C(Cc1ccc(N2C(N)=NC(N)=NC2(C)C)cc1)C(=O)Nc1ccc(S(=O)(=O)F)cc1 (stereo not given) | 99.2% (active)
O=[N+]([O-])c1cc([N+](=O)[O-])c(Cl)s1 | 99.4% (active)

Assay: NCI Yeast Anticancer Drug Screen. Data for the cln2 rad14 strain (AID 165);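 further: 0% = growth equal to vehicle treated cultures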
Conditions: S. cerevisiae cln2 rad14 strain, at 5.0 µM (retest, dose inferred, filed as 0.5), hits give high values
Method in brief: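 Test compounds were added to cln2 rad14 yeast cultures; inhibition of growth was then determined by comparison with vehicle treatment.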

SMILES | growth inhibition
COc1ccc(CN2CCCN(Cc3ccc(OC)cc3OC)C2c2ccc(N(CCCl)CCCl)cc2)c(OC)c1 | -8% (inactive)
[Cl][Pt+2][Cl].[NH-]c1ccc([N+](=O)[O-])cc1[NH-] | 99% (active)
O=C(Oc1ccc(S(=O)(=O)F)cc1F)c1ccccc1Cl | -10% (inactive)
Oc1c(I)cc(I)cc1I | -4% (inactive)
CCCCCCCCCCCCCCCC[N+](C)(C)CCOS(C)(=O)=O | 93% (active)
CN(C)CC1(N)C(=O)NC(=O)NC1=O | -1% (inactive)
CC1=C(O)C(=O)C=C2C1=CC=C1[C@@]2(C)CC[C@@]2(C)[C@@H]3C[C@](C)(C(=O)O)CC[C@]3(C)CC[C@]12C | 92% (active)
CCC[CH2][Sn]([CH2]CCC)([N]=C=S)[N]=C=S | 87% (active)
O=C(C[n+]1ccccc1)C1CCc2ccccc2C1 (stereo not given) | 0% (inactive)
[Cl][Pt][Cl].c1ccc([AsH](CC[AsH](c2ccccc2)c2ccccc2)c2ccccc2)cc1 | 98% (active)
COc1cc(/C=C\[N+](=O)[O-])ccc1O | 21% (inactive)
Cc1sc(Cc2ccccc2)nc1-c1ccc(N=Cc2ccc(N(CCCl)CCCl)cc2)cc1 | -1% (inactive)
CC1(C)C2CCC([CH2][Hg][Cl])C1C2 (stereo not given) | 99% (active)
CC12C(=O)C=CCC1=CCC1C2CCC2(O)C(=O)OC3(C)C4CC5(C)C(COC16OC23C5C6=O)C(=O)O4 (stereo not given) | 3% (inactive)
O=C(CBr)OCC(Br)CBr (stereo not given) | 97% (active)
S=c1[nH]c2ccccc2s1.[Pb] | -10% (inactive)
O=[N+]([O-])c1ccc(C(Br)Br)cc1 | 70% (active)
CC(C)(C)[Si](OC(=O)N(CCCl)CCCl)(c1ccccc1)c1ccccc1 | 19% (inactive)
CCCCCCCC[N+]12CN3CN(CN(C3)C1)C2 | 2% (inactive)
CC(C=O)[Se]c1ccccc1 (stereo not given) | -9% (inactive)

SMILES | growth inhibition
CCOP(=O)(N=Nc1cccnc1)OCC | 1% (inactive)
COc1cc(/C=C/c2ccc(OC)c(O)c2)cc(OC)c1 | -14% (inactive)
ClC1CCCCC1[Se](Cl)(Cl)C1CCCCC1Cl (stereo not given) | -15% (inactive)
C/C(=N/NC(N)=S)c1ccc(Cl)cc1 | -10% (inactive)
O=C(Nc1ccccc1)c1cc([N+](=O)[O-])ccc1O.[Ni] | 46% (inactive)
CC1(C)N=C(N)N=C(N)N1c1ccc(OCCCCNC(=O)Nc2ccc(S(=O)(=O)F)cc2)c(Cl)c1 | -4% (inactive)
Nc1nc(N)c(-c2ccc(Cl)c(Cl)c2)c(COc2ccc(CNC(=O)Nc3cccc(S(=O)(=O)F)c3)cc2Cl)n1 | -6% (inactive)
CC(=O)[O-].CC(=O)[O-].O=C(N/N=C/c1cc(Cl)cc(Cl)c1[OH2+])c1ccncc1.[Co+2] | 5% (inactive)
CC(Br)C(=O)C(CCN(C)C)(c1ccccc1)c1ccc(Br)s1 (stereo not given) | -12% (inactive)
[N-]=[N+]=NC1(N=[N+]=[N-])C(=O)NN=C(c2ccccc2)C1=O (stereo not given) | 23% (inactive)
NC(=O)c1cc([N+](=O)[O-])c(Cl)c([N+](=O)[O-])c1Cl | 91% (active)
Nc1nc(N)c(-c2ccc(Cl)c(Cl)c2)c(CCc2ccc(CNC(=O)c3cccc(S(=O)(=O)F)c3)cc2)n1 | -10% (inactive)
CCOC(=O)C(Cl)Cl | -2% (inactive)
C1=C[N-]c2c3c(ccc2=C1)=CC=C[N-]3.C1=C[N-]c2c3c(ccc2=C1)=CC=C[N-]3.F[P-](F)(F)(F)(F)F.[Cu+2] | 51% (inactive)
CCCCCCCCCCC(=O)O.[Pb] | -2% (inactive)
CN(Cc1ccccc1)CC(O)c1cccc(I)c1 (stereo not given) | 1% (inactive)
CCOc1c(Br)cc(N=Cc2ccc(N(CCCl)CCCl)c(OC)c2)cc1Br | -3% (inactive)
COC(=O)C1ON(c2ccccc2)C2c3ccccc3-c3ccccc3C12 (stereo not given) | 14% (inactive)
COc1ccccc1C(Cc1ccc(N2C(N)=NC(N)=NC2(C)C)cc1)C(=O)Nc1ccc(S(=O)(=O)F)cc1 (stereo not given) | -2% (inactive)
O=[N+]([O-])c1cc([N+](=O)[O-])c(Cl)s1 | 99% (active)
